Assay results: ChEMBL document CHEMBL3988442, “University of Dundee, Small-Polar-MMV Screening Library” (2021)
The campaign covered roughly 48,000 compounds. About 13,000 (27%) showed an effect of 50% or more. Some of the results follow.

test system: Wolbachia pipientis; experiment: Anti-Wolbachia Cell-Based Screen; type: functional; set-up: scale not given: in the data most compounds retested in dose-response had high values; settings: 5 µM

Question: With `Cn1cc(CN2CCC3(CC2)CC(=O)Nc2ccccc23)cn1` as the molecule, how does the “Percent Effect” value read?
Answer: Its value is -46.12%.

Question: How did the “Percent Effect” value turn out when `Cc1cc(C)n(Cc2ccc(-c3noc(C(=O)NC[C@@H](C)O)n3)cc2)n1` was run?
Answer: Its value is 107.8%.

Question: How did the “Percent Effect” value turn out when `Cc1ccccc1C(C)(C)CNC(=O)CN(C)c1cnccn1` was run?
Answer: The value was 6.052%.

Question: For `CS(=O)(=O)N[C@@H]1COC[C@@H]2CN(Cc3ccoc3)C[C@@H]21`, which “Percent Effect” value is on record?
Answer: The value was 104.1%.

Question: Which “Percent Effect” value does the source give for `CNC(=O)c1ccc(-c2ccc(CNC(=O)COC)cc2)nc1C` here?
Answer: The value was 125.2%.

Question: For `CCCS(=O)(=O)N1C[C@@H]2CN(Cc3cnn(C)c3)CCO[C@@H]2C1.O=C(O)C(F)(F)F`, which “Percent Effect” value is on record?
Answer: The value was -20.93%.

Question: `Cc1cc(C)c2[nH]c(CN3CCCC(N4CCOCC4)C3)cc(=O)c2c1` (stereo unspecified) was tested. Which “Percent Effect” value did it give?
Answer: Its value is 0.1169%.

Question: How did the “Percent Effect” value turn out when `FC(F)Oc1ccc(CN2CCOC3(CCOCC3)C2)cc1Cl` was run?
Answer: Its value is 7.261%.

Question: For `CS(=O)(=O)CCC(=O)NC1CC(c2cccc(Cl)c2)C1` (stereo unspecified), which “Percent Effect” value is on record?
Answer: The value was -6.793%.

Question: Which “Percent Effect” value does the source give for `Cc1ccc(C(C(=O)O)N(C)CCCN2CCOCC2)c(C)c1` (stereo unspecified) here?
Answer: The value was -9.259%.

Question: With `COc1ccc(OC)c(C2CCN(C(=O)C3CCN(C(C)C)CC3)C2)c1` (stereo unspecified) as the molecule, how does the “Percent Effect” value read?
Answer: The value was -6.334%.

Question: `CCc1nnsc1C(=O)N(C)Cc1ccc(Br)o1` was tested. Which “Percent Effect” value did it give?
Answer: The value was 14.42%.

Question: Which “Percent Effect” value does the source give for `Cn1cc(-c2ccnc(NCC3CCN(Cc4ccccc4)C3)n2)cn1` (stereo unspecified) here?
Answer: Its value is 1.277%.

Question: `CS(=O)(=O)N1C[C@@H]2CC[C@H](C1)N(C(=O)Cn1nc3ccccc3n1)C2` was tested. Which “Percent Effect” value did it give?
Answer: Its value is 3.871%.

Question: How did the “Percent Effect” value turn out when `CC(C)(C)C(=O)N1CCC(n2cc(C3(O)CCCC3)nn2)CC1` was run?
Answer: Its value is -19.86%.

Question: `COc1ccc(CC(=O)N(C)C2CCN(C)C2=O)cc1F` (stereo unspecified) was tested. Which “Percent Effect” value did it give?
Answer: The value was -7.072%.

Question: How did the “Percent Effect” value turn out when `CSc1cccc(CN(C)C(=O)Nc2nc(C)n(C)n2)c1` was run?
Answer: The value was 2.052%.

Question: Which “Percent Effect” value does the source give for `COc1cc(Br)c(CNC(C)c2nnc3n2CCC3)cc1OC` (stereo unspecified) here?
Answer: Its value is 2.226%.

Question: `CC(Nc1ccc(CN2CCCC2=O)cc1)C(=O)N(C)CCC#N` (stereo unspecified) was tested. Which “Percent Effect” value did it give?
Answer: Its value is 4.456%.

Question: `COC(=O)C(c1cc(F)ccc1F)N(C)C(=O)c1cnccn1` (stereo unspecified) was tested. Which “Percent Effect” value did it give?
Answer: Its value is 118.4%.

Question: Which “Percent Effect” value does the source give for `CN(Cc1ccc(F)c2cccnc12)C1CCS(=O)(=O)C1` (stereo unspecified) here?
Answer: Its value is 8.686%.

Question: With `Cc1ccc(C(=O)N2CC(C(N)=O)O[C@H](C)C2)c(C)c1` (stereo partly specified) as the molecule, how does the “Percent Effect” value read?
Answer: The value was -8.345%.

Question: For `COCC1CN(Cc2ccc(OC)cc2)S(=O)(=O)c2cnccc2O1` (stereo unspecified), which “Percent Effect” value is on record?
Answer: Its value is 99.8%.

Question: Which “Percent Effect” value does the source give for `Cc1c(Cl)cc(C(=O)N(CCO)Cc2nccn2C)cc1Cl` here?
Answer: The value was -0.9396%.

Question: Which “Percent Effect” value does the source give for `O=C(CCOc1ccccc1F)N1CCC(O)CC1` here?
Answer: Its value is 96.9%.

Question: `Cc1cccc(C(=O)NCc2ccccc2)n1` was tested. Which “Percent Effect” value did it give?
Answer: The value was 112.9%.

Question: `Cc1ncsc1CCN(C)C(=O)c1ccc(CN2CCCCC2)cc1` was tested. Which “Percent Effect” value did it give?
Answer: The value was -41.8%.

Question: Which “Percent Effect” value does the source give for `CC1Oc2ccc(S(=O)(=O)NCCCn3ccnc3)cc2NC1=O` (stereo unspecified) here?
Answer: Its value is -3.003%.

Question: How did the “Percent Effect” value turn out when `COc1ccc(S(=O)(=O)NCC(c2cccn2C)N(C)C)cc1F` (stereo unspecified) was run?
Answer: Its value is 1.104%.

Question: Which “Percent Effect” value does the source give for `N#Cc1ccc(CN2CCC(c3ccnn3CCO)CC2)cc1` here?
Answer: The value was -5.885%.

Question: With `CCC(C)NC(=O)CN1CCOCC1` (stereo unspecified) as the molecule, how does the “Percent Effect” value read?
Answer: The value was 4.194%.

Question: For `CCN(CC(O)c1ccc(C)cc1)C(=O)NC(C)C` (stereo unspecified), which “Percent Effect” value is on record?
Answer: The value was 91.44%.

Question: `Cc1ccc(N2CCCN(C(=O)CC3CCCO3)CC2)nn1` (stereo unspecified) was tested. Which “Percent Effect” value did it give?
Answer: Its value is 4.405%.

Question: For `COCCN1CCCC2(CCN(c3ccsc3)C2=O)C1.O=C(O)C(F)(F)F` (stereo unspecified), which “Percent Effect” value is on record?
Answer: Its value is -26.52%.

Question: Which “Percent Effect” value does the source give for `CNC(=O)[C@@H]1CN(C(=O)C2CCC2)C[C@H]1c1ccnc(N2CCCC2)n1.Cl` here?
Answer: The value was 84.63%.

Question: With `CCOc1ncccc1NC(=O)N1CCN(c2cccc(C)c2C)CC1` as the molecule, how does the “Percent Effect” value read?
Answer: The value was -4.888%.

Question: With `CN1N=C(C(=O)N2CCN(c3ncccn3)CC2)CCC1=O` as the molecule, how does the “Percent Effect” value read?
Answer: Its value is 16.67%.

Question: Which “Percent Effect” value does the source give for `CN(c1ncc(S(N)(=O)=O)s1)C1CCc2ccccc21` (stereo unspecified) here?
Answer: The value was 0.8223%.

Question: For `O=C([C@@H]1CCO[C@@H]2CCN(Cc3ccco3)C[C@H]21)N1CCCCO1`, which “Percent Effect” value is on record?
Answer: Its value is 1.589%.

Question: For `CN(C)c1nccc(-c2c[nH][nH]c2=O)n1`, which “Percent Effect” value is on record?
Answer: The value was 105.1%.

Question: Which “Percent Effect” value does the source give for `Cc1cc(C)cc(S(=O)(=O)NCC2CNCCOC2)c1` (stereo unspecified) here?
Answer: The value was 5.985%.

Question: Which “Percent Effect” value does the source give for `CN(Cc1ccccc1CN1CCCC1)C(=O)c1c(O)cccc1O` here?
Answer: Its value is -3.98%.

Question: With `CCC(CNC(=O)c1cncc(Br)c1)N1CCc2ccccc2C1` (stereo unspecified) as the molecule, how does the “Percent Effect” value read?
Answer: Its value is 4.86%.

Question: Which “Percent Effect” value does the source give for `CCOCC1CN(S(=O)(=O)N(C)C)Cc2cnn(CC)c21.O=C(O)C(F)(F)F` (stereo unspecified) here?
Answer: The value was -6.757%.

Question: With `Cc1nc(N)ncc1C(=O)N1CCCC(CCc2ccc(F)c(F)c2)C1` (stereo unspecified) as the molecule, how does the “Percent Effect” value read?
Answer: Its value is 95.78%.

Question: For `NC1(C(=O)NCC2CCCN(Cc3ccccc3F)C2)CCCC1` (stereo unspecified), which “Percent Effect” value is on record?
Answer: The value was -12.52%.

Question: How did the “Percent Effect” value turn out when `CCc1nccn1C1CCCN(C(=O)c2cncn2-c2ccccc2)C1` (stereo unspecified) was run?
Answer: The value was -5.728%.

Question: With `NC(c1ccc(F)cc1)c1cccs1` (stereo unspecified) as the molecule, how does the “Percent Effect” value read?
Answer: The value was 14.08%.

Question: Which “Percent Effect” value does the source give for `CCCN1CCN(Cc2cccc(OC)c2)[C@H]2CS(=O)(=O)C[C@H]21` here?
Answer: The value was -4.68%.

Question: For `Cc1ccccc1C(=O)N1C[C@@H](O)[C@H](N2CCOCC2)C1`, which “Percent Effect” value is on record?
Answer: The value was 137.5%.

Question: For `CC1c2ncc(COc3cccnc3)n2CCN1Cc1ccco1` (stereo unspecified), which “Percent Effect” value is on record?
Answer: The value was 103.4%.

Question: How did the “Percent Effect” value turn out when `CC(C)(C)CC(NC(=O)c1nc(=O)[nH][nH]1)c1ccc(F)cc1` (stereo unspecified) was run?
Answer: Its value is -5.789%.

Question: With `c1cc(-c2nc3c(c(NCCc4c[nH]cn4)n2)CCNCC3)ccn1` as the molecule, how does the “Percent Effect” value read?
Answer: The value was 6.655%.

Question: For `CN(C)CCN1C(=O)CC[C@@H]2[C@H]1CCN2C(=O)c1ccc(C#N)cc1.O=C(O)C(F)(F)F`, which “Percent Effect” value is on record?
Answer: The value was -26.6%.

Question: For `CN(Cc1ccccc1)C(=O)CN1CCCC1c1cnn(C)c1` (stereo unspecified), which “Percent Effect” value is on record?
Answer: The value was -36.94%.

Question: For `COc1ccc(C(=O)NC2CC2)c(OC2CCN(CCCSC)CC2)c1`, which “Percent Effect” value is on record?
Answer: Its value is -3.444%.

Question: Which “Percent Effect” value does the source give for `CCCN(CCC)S(=O)(=O)NC(C)C(=O)N(C)C` (stereo unspecified) here?
Answer: Its value is -7.467%.

Question: How did the “Percent Effect” value turn out when `COCCN1CCO[C@@H]2CN(Cc3ccccc3OC)C[C@@H]2C1.O=C(O)C(F)(F)F.O=C(O)C(F)(F)F` was run?
Answer: The value was 1.646%.

Question: Which “Percent Effect” value does the source give for `CN(C)c1ccc(CN2C[C@H]3CC[C@@H]2CN(C2CCOCC2)C3)cn1` here?
Answer: Its value is 13.91%.

Question: For `O=C(O)C(F)(F)F.O=C([C@H]1CC[C@@H]2[C@@H](CCN2C2CCCC2)O1)N1CCOCC1`, which “Percent Effect” value is on record?
Answer: Its value is 125.5%.

Question: `Cc1ccsc1-c1nc(CN(C)Cc2cc[nH]n2)c(C)o1` was tested. Which “Percent Effect” value did it give?
Answer: The value was 11.99%.

Question: Which “Percent Effect” value does the source give for `Cc1nc(N(C)C)nc2c1COCC21CCN(C(=O)C2CC2)C1` (stereo unspecified) here?
Answer: The value was 112%.

Question: With `CN(C1CCCCC1)S(=O)(=O)N1CCN(Cc2ccco2)CC1` as the molecule, how does the “Percent Effect” value read?
Answer: The value was 20.54%.

Question: With `CCOCC(=O)N1CCC2(CC1)COCCN2CCN(C)C.O=C(O)C(F)(F)F.O=C(O)C(F)(F)F` as the molecule, how does the “Percent Effect” value read?
Answer: The value was 122.8%.

Question: `CCC[C@H]1CN(CCS(C)(=O)=O)C[C@@H]1NC(=O)c1ccccc1F` was tested. Which “Percent Effect” value did it give?
Answer: The value was -18.99%.

Question: `Cn1cc(C2CCCN2C(=O)COC2CCCCC2)cn1` (stereo unspecified) was tested. Which “Percent Effect” value did it give?
Answer: Its value is -3.38%.
